Compounds with a hit are over-represented: about 19% of the library has one in this group of screens.
MCF10A rerep = A quantitative high throughput screen for small molecules that induce DNA re-replication in MCF 10a normal breast cells. AID 624296, 2012. MCF 10A DNA re-replication, Hoechst nuclear intensity, 48 h. 2.9% of 350,000 active. Potency, µM (highest dose often 46.1 µM), usual class: activators; further: nearly all actives have a fitted effect of over 50% in size
TDP1 cell noCPT = qHTS for Inhibitors of human tyrosyl-DNA phosphodiesterase 1 (TDP1): qHTS in cells in absence of CPT; 15% of 420,000 active; AID 686978, 2013; DT40 Tdp1-/- hTDP1 cells, no CPT, ATP luminescence, 48 h; Potency, µM (highest dose often 46.2 µM), most hits filed as inhibitors; further: nearly all actives have a fitted effect of over 55% in size
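DT40 Tdp1-/-;hTDP1 cells, no CPT (DMSO vehicle only), 400 cells/well; compounds pin-transferred; ≥48 hr, 37 °C; CellTiter-Glo 30 min RT dark, luminescence read.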
SW480 rereplic = A quantitative high throughput screen for small molecules that induce DNA re-replication in SW480 colon adenocarcinoma cells. SW480 DNA re-replication, Hoechst DNA content imaging, 48 h. Potency, µM (doses to about 46.1 µM), hits mostly activators. 1.8% of 340,000 active. AID 624297, 2012; further: nearly all actives have a fitted effect of over 55% in size
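First, 250 cells per well were seeded. Next, compound or vehicle (23 nL) was pinned in, plates sat 48 hr at 37 C. Finally Hoechst was added for 40 min before fluorescence scanning.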
BCR signal inh = qHTS Assay to Find Inhibitors of Chronic Active B-Cell Receptor Signaling. Potency, µM (series often up to 46.1 µM), usual class: inhibitors. AID 493014, 2011. 0.05% of 340,000 active. ABC-DLBCL IkBa-CBG/CBR reporter, luminescence ratio, 4 h; active means well fitted inhibition curve with a large enough effect in the signal ratio, with a control signal flat, not every such curve was filed as active; inconclusive means small, poorly fitted or top-dose-only effect, or effect the other way, or a change in a side signal; the % refers to the signal ratio
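Concentration-response series (up to 46 uM) were applied to TMD8 dual-reporter cells for 4 h at 37C with doxycycline. Green/red ratio, after filter-overlap correction, defined %Activity; red signal alone was normalised to basal cells and zero luminescence.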
TDP1 cell CPT = qHTS for Inhibitors of human tyrosyl-DNA phosphodiesterase 1 (TDP1): qHTS in cells in presence of CPT; chicken DT40 Tdp1-/-;hTDP1 cells + 20 nM CPT, ATP luminescence, 48 h; Potency, µM (titrated, usually from 46.2 µM), usual class: inhibitors; 12% of 420,000 active; AID 686979, 2013; further: nearly all actives have a fitted effect of over 55% in size
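Chicken DT40 Tdp1-/- cells stably complemented with human TDP1 were seeded at 400 cells/well in medium containing 20 nM camptothecin, exposed to pin-transferred compounds, and grown at 37 °C for at least 48 hr. Viability was read as ATP luminescence.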
IL1B secr inh = qHTS for Inhibitors of Inflammasome Signaling: IL-1-beta AlphaLISA Primary Screen | THP-1 LPS/ATP IL-1B secretion, AlphaLISA, 16 h; active compounds read low | activity change, % at 57.5 µM | 4.7% of 360,000 active | AID 743279, 2014; in the data active means activity change below about -50%; inconclusive means mostly about -30% to -49%
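Secreted IL-1B measured by AlphaLISA bead assay after 16 h compound exposure of THP-1 cells; compounds (final up to 57.5 uM) added 1 h before LPS (250 ng/mL) and ATP (1.25 mM) stimulation; lower signal means less secretion.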
Numbers stand for hits; . = inactive; ? = inconclusive; / = no result given; [ ] = remark or other dose. Unless noted, the call rests on the fitted dose curve; in most records, active means well fitted curve in the direction sought with a large enough effect; inconclusive means small, poorly fitted or top-dose-only effect, or another doubt; inactive means no such curve, though single readings can be large; an effect the other way counts as inactive or inconclusive.

SMILES | MCF10A rerep | TDP1 cell noCPT | SW480 rereplic | BCR signal inh | TDP1 cell CPT | IL1B secr inh
NC(=O)C12CCCC(Br)(CCC1)C2 | . | . | . | . | . | -63
Cc1cccc(C(=O)Nc2cc3c(cc2N2CCCCC2)n(C)c(=O)c(=O)n3C)c1 | / | . | / | / | . | /
Cc1cc(NC(=O)CCc2ccc(S(=O)(=O)N3CCOCC3)cc2)n(-c2ccccc2)n1 | . | 8.2µM | . | . | 12µM | .
Cc1cccc(NC(=O)CSc2cn(CC(=O)N3CCCC3)c3ccccc23)c1C | / | ? | / | / | . | /
Cc1ccc(NC(=O)COc2coc(CN3c4ccccc4CC3C)cc2=O)c(C)c1 (configuration not stated) | . | 13µM | . | . | ? | .
Cn1c(CNC(=O)CCNC(=O)c2ccccc2)cc(=O)n(C)c1=O | . | . | . | . | . | .
CS(=O)(=O)N1CCC(c2noc(-c3ccc(C(F)(F)F)cc3)n2)CC1 | . | 10.3µM | . | . | 9.2µM | .
COc1cccc(NC(=O)CN(C)C(=O)c2cc(-c3ccccc3)nc3ccc(C)cc23)c1 | ? | 10.3µM | ? | / | 13µM | .
COc1ccc(OC)c(-c2csc(N(C)C(=O)Cc3ccccc3)n2)c1 | . | . | . | ? | . | ?
CC(/C=C/c1ccccc1)=N/NC(=O)c1nc2nc(C)cc(C)n2n1 | . | ? | ? | ? | . | .
CCn1c(=O)n(CC)c2cc(N3CCCC3)c(NC(=O)c3cccc(C)c3)cc21 | . | 16µM | . | . | 21µM | ?
COc1cccc(OC)c1C(=O)N=c1sc2cc(S(C)(=O)=O)ccc2n1C | . | . | . | . | . | .
COc1ccc(/C=C/C(=O)C23CC4CC(CC(C4)C2)C3)cc1CN1CCOCC1 | ? | 18µM | ? | ? | ? | -189
Cc1oc2ccc(O)c(CN(C)C)c2c1C(=O)c1ccccc1 | . | ? | . | . | ? | .
Cc1ccc2c(c1)N(C(=O)c1ccco1)C(C)(C)c1ssc(=S)c1-2 | . | ? | . | . | . | .
COc1ccc(-c2csc(N(C)C(=O)c3cccs3)n2)cc1 | ? | . | . | ? | . | -59.6
C[C@]12c3[nH]c4cc(-c5ccco5)ccc4c3CCN1C(=O)[C@@H](CC(=O)NCCc1ccccn1)C[C@@H]2C(=O)N1CCCCC1 | ? | ? | . | ? | ? | -108
N#CC1=C(Nc2ccccc2Cl)SC2(CCCC2)NC1=O | / | 18.4µM | / | / | 16.4µM | .
O=c1cnc2ccccc2n1Cc1ccccc1 | / | ? | / | / | . | .
Clc1cccc(Cc2c(-c3ccco3)nc3c4ccccc4ccn23)c1 | / | ? | / | / | ? | .
CCOc1ccc(C(=O)N/N=C(/C)C2C(=O)c3ccccc3C2=O)cc1 | . | 0.65µM | . | ? | 0.58µM | .
CCn1c(=O)n(-c2ccc(F)c(Cl)c2)c(=O)c2sc3ccccc3c21 | / | . | / | / | . | /
Cc1nn(C2CCS(=O)(=O)C2)c(C)c1C=O (configuration not stated) | ? | 21µM | . | . | ? | .
O=C(Nc1ccc2oc(-c3ccccc3)nc2c1)c1cccnc1 | ? | . | . | . | . | .
CC1CCN(C(=O)c2ccc(S(=O)(=O)Cc3cccc(F)c3)c([N+](=O)[O-])c2)CC1 | . | ? | ? | . | ? | -86
SMILES | MCF10A rerep | TDP1 cell noCPT | SW480 rereplic | BCR signal inh | TDP1 cell CPT | IL1B secr inh
Cc1ccc(C)c(Cn2nnc3c(=O)[nH]c(C4CCN(C(=O)c5ccco5)CC4)nc32)c1 | . | ? | . | . | 21µM | .
NS(=O)(=O)c1ccc(CCNC(=O)CN2CCN(Cc3cccc(C(F)(F)F)c3)CC2)cc1 | ? | 23µM | . | . | 23µM | .
CCn1c(SCc2ccc(Cl)cc2)nc2nc3c(cc2c1=O)CCCC3 | ? | ? | . | . | ? | ?
O=C(CCc1ccncc1)N1CCCC(Nc2ccc(F)c(F)c2)C1 (configuration not stated) | . | ? | . | . | . | .
O=C(NCc1ccccc1Cl)C(=O)c1cn(CC(=O)N2CCOCC2)c2ccccc12 | ? | ? | ? | ? | . | .
Cc1nc([N+](=O)[O-])c(Br)n1Cc1ccc(Cl)c(Cl)c1 | 21µM | 2.6µM | ? | ? | 5.2µM | -60
Cc1ccc(C(C(=O)NCc2ccccc2)N(Cc2ccco2)C(=O)c2snc(C(N)=O)c2N)o1 (configuration not stated) | ? | 15µM | . | . | ? | .
Cc1ccc(NC(=O)CCl)cc1S(=O)(=O)N1CCCCCC1 | ? | 2.59µM | ? | . | 2.06µM | -87.1
COC(=O)CCCC1=CC2=C(c3ccccc3)C(=O)C(C)(OC(=O)C3CCCC3)C(=O)C2=CN1CCN1CCOCC1 (configuration not stated) | . | . | . | . | . | .
CCn1c(Cn2nnc(-c3ccccc3)n2)nnc1SCC(=O)Nc1cccc(C(C)=O)c1 | 21µM | ? | ? | . | ? | ?
COc1ccc(NC(C)=O)cc1S(=O)(=O)Nc1ccc(OCc2ccccc2)cc1 | . | 14.6µM | . | ? | 16.4µM | .
Cc1ccccc1N(C)C(=O)c1noc2c1COc1ccccc1-2 | / | 15µM | / | / | 23µM | /
CCOC(=O)c1cc(NC(=O)/C=C\C(=O)O)ccc1Cl | . | . | . | . | . | .
Cc1ncc2c(c1CNC(=O)c1ccc3c(c1)OCO3)CCN(C(=O)c1cc3ccccc3o1)C2 | / | ? | / | / | .[9.04 µM] | /
CCOC(=O)N1CCN(c2ccnc3cc(Cl)ccc23)CC1 | ? | 14.6µM | . | ? | ? | .
O=C1CC(c2nnc(Cc3cccc(Cl)c3)o2)CN1c1ccccc1 (configuration not stated) | / | . | / | / | . | /
Cc1cc2nc(-c3cccc(Br)c3)c(Cc3ccsc3)n2c(C)c1Br | / | ? | / | / | ? | .
O=C(NCc1cccc(Br)c1)C1CC(c2ccccc2C(F)(F)F)=NO1 (configuration not stated) | ? | 18.4µM | .[9.22 µM] | . | ? | .
CCn1c(=O)c(=O)n(CC)c2cc(N3CCCCC3)c(NC(=O)c3cccc(OC)c3)cc21 | / | . | / | / | . | /

Compound activity from PubChem BioAssay.
